This is an account of results in PubChem BioAssay (NCATS).

SMILES strings stand for the structures. Inconclusive results are not listed. The source made the active and inactive calls. Unless noted, calls follow the shape of the dose curve; as a rule, active = well fitted curve in the direction sought with a large enough effect; inconclusive = small, poorly fitted or top-dose-only effect, or another doubt; inactive = no such curve, though single readings can be large; an effect the other way counts as inactive or inconclusive.

Assay [1] concerns the target Cytochrome P450 3A4 (Homo sapiens) (UniProt P08684). Put plainly: qHTS Assay for Inhibitors and Substrates of Cytochrome P450 3A4 (AID 884). Also: % is scaled to controls: 0 for no effect and ±100 for the full control effect; nearly all actives have a fitted effect of over 50% in size. The method in brief: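 Luminescent readout of luciferin produced by CYP3A4 (20 nM) dealkylation of Luciferin-PPXE, 25 uM (its KM). NADPH-driven reaction ran 60 min at RT after 10 min compound preincubation; data scaled to 57 uM ketoconazole as 100% inhibition.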
For orientation: Quantitative high-throughput screening tests each substance at several concentrations.

A short description of assay [2]: Confirmation and Secondary Assay for Modulators of Hemoglobin Beta Chain Splicing at IVS2 654 locus (AID 910).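 Also: per-well total GFP intensity by laser scanning cytometry after 2-day treatment; % of control where 0% means no effect.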 The gist of the method: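 HeLa cells stably carrying EGFP interrupted by mutant beta-globin IVS2-654 intron (CMV-driven) were treated with compound for 2 days at 37C; corrected splicing was scored as total peak GFP intensity per well (488 nm excitation, 500-520 nm emission).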

Assay [3] can be described thus: Confirmation and Secondary Assay for Modulators of Hemoglobin Beta Chain Splicing at IVS2 705 locus (AID 930).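 Also: HeLa cells stably expressing the EGFP-705 splicing reporter; GFP fluorescence per well restored by corrected splicing of the IVS2-705 intron in EGFP; % of control where 0% means no effect.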 The method in brief:
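HeLa IVS2-705 EGFP reporter cells, 500/well, compound 2 d at 37C; correct splicing yields fluorescent EGFP. Control: 500 nM antisense PNA. Read-out: total peak GFP intensity.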

Assay [4] can be described thus: qHTS Assay for Lipid Storage Modulators (AID 1519; calls by dose curve; as to activity change, negative = inhibition: % is scaled to controls: 0 for no effect and ±100 for the full control effect). The settings on record: Drosophila S3 cells, BODIPY lipid droplet/cell ratio, laser cytometry, cells loaded with oleic acid; for activity change, negative = inhibition: at 57.5 µM (top of the series). The method in brief: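 Cells seeded at 5,000 per well were treated with compounds over a concentration series and loaded with oleic acid (400 uM, as added). Lipid droplet fluorescence (488 nm excitation, 500-530 nm channel) was read by laser-scanning cytometry and normalized to 20 uM Triacsin C.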

For assay [5], the target named is Ubiquitin carboxyl-terminal hydrolase 1 (Homo sapiens) (UniProt O94782). Put plainly: Inhibitors of USP1/UAF1: Pilot qHTS (AID 504865).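 Also: rhodamine fluorescence freed from ubiquitin-rhodamine substrate followed over time; top concentration of the series differs between compounds; % is scaled to controls: 0 for no effect and ±100 for the full control effect; nearly all actives have a fitted effect of over 35% in size.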 The method in brief:
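Kinetic fluorescence assay: 1nM USP1/UAF1, 15 min compound preincubation, then 150nM Ub-Rho; 480/540 nm.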

[6] abbreviates: measured here: cell count channel max response.
Setting [7] is: measured here: lipid channel max response.

Chain of Ubiquitin carboxyl-terminal hydrolase 1 (Homo sapiens) (O94782 whole entry, looked up): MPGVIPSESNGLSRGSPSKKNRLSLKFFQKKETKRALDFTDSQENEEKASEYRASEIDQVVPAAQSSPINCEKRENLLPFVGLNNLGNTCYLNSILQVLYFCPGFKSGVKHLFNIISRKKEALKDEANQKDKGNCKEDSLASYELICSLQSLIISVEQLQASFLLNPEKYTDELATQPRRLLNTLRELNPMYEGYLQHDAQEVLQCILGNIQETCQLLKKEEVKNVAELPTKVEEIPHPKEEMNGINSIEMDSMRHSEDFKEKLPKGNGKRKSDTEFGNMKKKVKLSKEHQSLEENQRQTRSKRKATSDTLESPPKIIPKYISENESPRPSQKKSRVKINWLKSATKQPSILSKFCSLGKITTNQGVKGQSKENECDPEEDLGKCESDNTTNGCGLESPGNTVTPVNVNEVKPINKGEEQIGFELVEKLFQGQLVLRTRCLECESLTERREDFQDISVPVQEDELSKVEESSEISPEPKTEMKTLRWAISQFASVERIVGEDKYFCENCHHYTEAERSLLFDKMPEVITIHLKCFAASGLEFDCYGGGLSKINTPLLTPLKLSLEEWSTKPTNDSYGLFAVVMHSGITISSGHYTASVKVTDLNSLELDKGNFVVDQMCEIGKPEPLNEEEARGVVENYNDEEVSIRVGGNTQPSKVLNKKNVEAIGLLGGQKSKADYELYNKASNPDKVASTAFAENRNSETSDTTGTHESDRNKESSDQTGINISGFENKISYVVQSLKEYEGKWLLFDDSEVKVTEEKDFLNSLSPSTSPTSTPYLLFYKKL
Chain of Cytochrome P450 3A4 (Homo sapiens) (P08684 whole entry, looked up): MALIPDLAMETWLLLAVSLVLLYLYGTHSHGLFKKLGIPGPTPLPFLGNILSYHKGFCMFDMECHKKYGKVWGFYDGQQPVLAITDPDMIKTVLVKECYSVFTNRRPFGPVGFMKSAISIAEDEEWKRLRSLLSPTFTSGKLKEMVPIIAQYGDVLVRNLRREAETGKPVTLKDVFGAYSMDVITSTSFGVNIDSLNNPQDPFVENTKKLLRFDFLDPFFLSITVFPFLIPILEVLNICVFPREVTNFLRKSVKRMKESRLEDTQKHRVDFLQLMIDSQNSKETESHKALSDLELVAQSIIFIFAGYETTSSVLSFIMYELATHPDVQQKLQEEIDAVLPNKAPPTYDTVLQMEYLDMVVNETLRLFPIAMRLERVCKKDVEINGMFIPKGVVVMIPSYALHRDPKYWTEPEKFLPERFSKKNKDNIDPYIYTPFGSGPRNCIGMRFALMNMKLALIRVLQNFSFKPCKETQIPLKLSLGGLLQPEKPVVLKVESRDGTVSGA

Consider `OCC1O[C@@H](OC2C(O)C(CO)O[C@@]2(CO)O[C@@H]2OC(CO)C(O)C(O)C2O)C(O)C(O)C1O` (stereo partly specified), for which the Potency result in assay [1], in assay [2], in assay [3] and in assay [5] was “inactive” each time. In addition, the activity change, negative = inhibition in assay [4] is 4.82% (inactive). Besides, the results for the max response in assay [4] (setting [6]) and in assay [4] (setting [7]) were 0.0409% and 4.57%, respectively.

In the case of `Nc1nc2nc(Cl)[nH]c2c(=O)[nH]1`, the Potency result in assay [1], in assay [2], in assay [3] and in assay [5] was “inactive” each time. For the same compound, the activity change, negative = inhibition in assay [4] was 6.34% (inactive). The values for the max response in assay [4] (setting [6]) and in assay [4] (setting [7]) were 6.47% and 14.5%, respectively.

Turning to `CCCC(NC(C)C(=O)N1C(C(=O)O)CC2CCCCC21)C(=O)OCC` (stereo unspecified), the Potency entry in assay [1], in assay [2], in assay [3] and in assay [5] was “inactive” throughout. For the same compound, in assay [4], the activity change, negative = inhibition was 9% (inactive). In addition, the max response in assay [4] (setting [6]) came to 4.3%; in assay [4] (setting [7]), 11.7%.

Consider `COc1cc2c(cc1OC)C1(O)C(=O)c3ccc(O)c(C(=O)O)c3OC1CO2` (stereo unspecified), for which the Potency entry in assay [1], in assay [2], in assay [3] and in assay [5] was “inactive” throughout. Further, the activity change, negative = inhibition in assay [4] is 8.88% (inactive). For the same compound, the max response came out at 8.21% in assay [4] (setting [6]) and 21.1% in assay [4] (setting [7]).

On to `CC1CC[C@]2(CO)CC[C@]3(C)C(=CCC4[C@@]5(C)CCC(O)C(C)(C)C5CC[C@@]43C)C2C1C` (stereo partly specified), for which the Potency result in assay [1], in assay [2], in assay [3] and in assay [5] was “inactive” in each case. Further, the activity change, negative = inhibition in assay [4] was 6.23% (inactive). The max response in assay [4] (setting [6]) was 4.46%; in assay [4] (setting [7]), 20%.

In the case of `CC1(C)C=Cc2cc3ccc(=O)oc3cc2O1`, the Potency result in assay [1], in assay [2], in assay [3] and in assay [5] was “inactive” in each case. Further, the activity change, negative = inhibition in assay [4] was 11.6% (inactive). In addition, the values for the max response in assay [4] (setting [6]) and in assay [4] (setting [7]) were -4.2% and 7.43%, respectively.

With `CC1(C)C2CC[C@@]1(C)C(=O)C2`, the Potency entry in assay [1], in assay [2], in assay [3] and in assay [5] was “inactive” each time. Besides, the activity change, negative = inhibition in assay [4] is 3.53% (inactive). Moreover, the max response in assay [4] (setting [6]) is 13.5%; in assay [4] (setting [7]), 19.8%.

Take `CC(=O)N[C@H](Cc1c[nH]c2ccccc12)C(N)=O`: the Potency entry in assay [1], in assay [2], in assay [3] and in assay [5] was “inactive” each time. The activity change, negative = inhibition in assay [4] is 4.6% (inactive). For the same compound, the results for the max response in assay [4] (setting [6]) and in assay [4] (setting [7]) were 3.77% and 4.03%, respectively.

Regarding `O=C(O)c1cc2cc(Cl)ccc2[nH]1`, the Potency entry in assay [1], in assay [2], in assay [3] and in assay [5] was “inactive” in each case. Besides, the activity change, negative = inhibition in assay [4] is 4.59% (inactive). Also, the figures for the max response in assay [4] (setting [6]) and in assay [4] (setting [7]) were 19.5% and 25.3%, respectively.

`COc1ccc(C(=O)c2ccccc2)c(O)c1O`: the Potency result in assay [1], in assay [2], in assay [3] and in assay [5] was “inactive” throughout. For the same compound, the activity change, negative = inhibition in assay [4] was 1.94% (inactive). For the same compound, the results for the max response in assay [4] (setting [6]) and in assay [4] (setting [7]) were -24.4% and -18%, respectively.

As to `CCCCCC1C(=O)CCC1CC(=O)OC` (stereo unspecified), the Potency result in assay [1], in assay [2], in assay [3] and in assay [5] was “inactive” each time. Besides, the activity change, negative = inhibition in assay [4] is 7.58% (inactive). Besides, the max response in assay [4] (setting [6]) worked out at 6.16%; in assay [4] (setting [7]), 16%.

With `COc1ccc(-c2coc3cc(O)ccc3c2=O)c(OC)c1O`, the Potency entry in assay [1], in assay [2], in assay [3] and in assay [5] was “inactive” in each case. For the same compound, the activity change, negative = inhibition in assay [4] was -3.58% (inactive). Also, the max response in assay [4] (setting [6]) was found to be 12.3%; in assay [4] (setting [7]), 2.49%.

Take `CCCCCC(CC(=O)O)C(=O)O` (stereo unspecified): the Potency entry in assay [1], in assay [2], in assay [3] and in assay [5] was “inactive” throughout. Besides, the activity change, negative = inhibition in assay [4] was 12.5% (inactive). Moreover, the max response in assay [4] (setting [6]) was found to be 21.4%; in assay [4] (setting [7]), 35.2%.

Consider `CS(=O)(=O)CCCCN=C=S`, for which the Potency entry in assay [1], in assay [2], in assay [3] and in assay [5] was “inactive” throughout. Besides, the activity change, negative = inhibition in assay [4] is -15.3% (inactive). Moreover, the max response in assay [4] (setting [6]) is -1.15%; in assay [4] (setting [7]), -18%.

As for `CCC(CCC(C)C1CCC2C3CCC4CC(O)CC[C@@]4(C)C3CC[C@@]12C)C(C)C` (stereo partly specified), the Potency entry in assay [1], in assay [2], in assay [3] and in assay [5] was “inactive” each time. Also, the activity change, negative = inhibition in assay [4] is 7.69% (inactive). Moreover, the values for the max response in assay [4] (setting [6]) and in assay [4] (setting [7]) were 1.31% and 10.4%, respectively.

As to `Nc1nc(O)c2ncn([C@H]3CC[C@@H](CO)O3)c2n1`, the Potency result in assay [1], in assay [2], in assay [3] and in assay [5] was “inactive” in each case. Also, the activity change, negative = inhibition in assay [4] was 7.72% (inactive). Moreover, the max response was -2.43% in assay [4] (setting [6]) and 2.95% in assay [4] (setting [7]).

Take `NC(=O)c1ccc[n+]([C@@H]2OC(COP(=O)([O-])OP(=O)(O)OCC3OC(n4cnc5c(N)ncnc54)C(OP(=O)(O)O)C3O)C(O)C2O)c1` (stereo partly specified): the Potency result in assay [1], in assay [2], in assay [3] and in assay [5] was “inactive” throughout. Also, in assay [4], the activity change, negative = inhibition was 5.09% (inactive). Further, the max response was 9.14% in assay [4] (setting [6]) and 18.1% in assay [4] (setting [7]).

Consider `CC(=O)OCC(=O)[C@@]1(O)CCC2C3CCC4=CC(=O)CC[C@@]4(C)[C@]3(F)C(O)C[C@]21C` (stereo partly specified), for which the Potency result in assay [1], in assay [2], in assay [3] and in assay [5] was “inactive” each time. For the same compound, the activity change, negative = inhibition in assay [4] is 4.35% (inactive). Also, the figures for the max response in assay [4] (setting [6]) and in assay [4] (setting [7]) were 21.1% and 29.1%, respectively.

`Nc1nc2c(nc(Br)n2C2OC(CO)C(O)C2O)c(=O)[nH]1` (stereo unspecified): the Potency result in assay [1], in assay [2], in assay [3] and in assay [5] was “inactive” each time. For the same compound, the activity change, negative = inhibition in assay [4] was 2.67% (inactive). Besides, the figures for the max response in assay [4] (setting [6]) and in assay [4] (setting [7]) were 15.6% and 18.1%, respectively.

Regarding `CC(C)CCCC(C)C1CCC2C3CC=C4CC(O)CC[C@@]4(C)C3CC[C@@]12C` (stereo partly specified), the Potency entry in assay [1], in assay [2], in assay [3] and in assay [5] was “inactive” each time. Moreover, in assay [4], the activity change, negative = inhibition is 2.88% (inactive). Also, the max response was -11.4% in assay [4] (setting [6]) and -8.92% in assay [4] (setting [7]).

As for `Cc1cn(C2CCC(CO)O2)c(=O)[nH]c1=O` (stereo unspecified), the Potency entry in assay [1], in assay [2], in assay [3] and in assay [5] was “inactive” in each case. For the same compound, the activity change, negative = inhibition in assay [4] was 4.05% (inactive). For the same compound, the max response worked out at 13.1% in assay [4] (setting [6]) and 17.4% in assay [4] (setting [7]).

As to `NC(=O)NCC(N)C(=O)O` (stereo unspecified), the Potency result in assay [1], in assay [2], in assay [3] and in assay [5] was “inactive” each time. In addition, the activity change, negative = inhibition in assay [4] was 2.49% (inactive). Moreover, the max response was 3.72% in assay [4] (setting [6]) and 6.05% in assay [4] (setting [7]).

For the compound `CC(=O)OCCC(C)CCC=C(C)C` (stereo unspecified), the Potency entry in assay [1], in assay [2], in assay [3] and in assay [5] was “inactive” in each case. Besides, in assay [4], the activity change, negative = inhibition was 5.97% (inactive). In addition, the max response in assay [4] (setting [6]) was 4.67%; in assay [4] (setting [7]) it was 12.4%.
